# Data published in PubChem BioAssay (EPA / NIEHS).
# Several values for one entry are separate records, joined by “and”; a condition that tells them apart may be missing. Equal values may be shown once. Records with an inconclusive call do not appear. Some compounds were tested as several samples or in several runs, with calls that do not always agree. Activity calls are given as the source filed them. How the source made its calls, unless noted: active means hit-call score of the fitted dose curve at least 0.9, where 1 is the maximum; inactive means score below 0.9.
# Experiment: CCTE_Mundy_HCI_Cortical_Synap_Neur_Matur_NeuriteLength: CCTE's Synaptogenesis and Neurite Maturation Assay in rat cortical cells for Neurite Length, Mundy Lab (AID 2284214)
# Conditions: not given
# How it was run: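 Cultures of rat primary cortical cells received chemical at DIV 7 and were fixed at DIV 12, after glial arrest with AraC at DIV 5. Neurite length was measured by automated imaging of MAP2 immunofluorescence.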
Compound,AC50,outcome
ClC1=C(Cl)[C@]2(Cl)[C@@H]3[C@@H]4C[C@@H]([C@H]5O[C@@H]45)[C@@H]3[C@@]1(Cl)C2(Cl)Cl,12.8 µM (active),
CCOP(=S)(OCC)SCSC(C)(C)C,81.5 µM (active) and 17.5 µM (active),
C=CC(N)=O,,inactive
CO/C=C(/C(=O)OC)c1ccccc1COc1cccc(C(F)(F)F)n1,0.731 µM (active),
COc1ccc(O)c(C(C)(C)C)c1,,inactive
O=S(=O)(O)C(F)(F)C(F)(F)C(F)(F)C(F)(F)F,,inactive
ClC1=C(Cl)[C@]2(Cl)[C@@H]3[C@@H](Cl)[C@H]4O[C@H]4[C@@H]3C1(Cl)C2(Cl)Cl,4.05 µM (active),
O=S(=O)(O)C(F)(F)C(F)(F)C(F)(F)C(F)(F)C(F)(F)C(F)(F)F,,inactive

# Experiment: CCTE_Mundy_HCI_Cortical_Synap_Neur_Matur_NeuriteSpotCountPerNeuron: CCTE's Synaptogenesis and Neurite Maturation Assay in rat cortical cells for Neurite Spot Count per Neuron Count, Mundy Lab (AID 2284215)
# Conditions: not given
# How it was run: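 Rat primary cortical cells received AraC at DIV 5, then chemicals with a media change at DIV 7, and were fixed at DIV 12. Synaptophysin puncta on MAP2-stained neurites per neuron were counted by high-content imaging, fitted relative to DMSO.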
Compound,AC50,outcome
ClC1=C(Cl)[C@]2(Cl)[C@@H]3[C@@H]4C[C@@H]([C@H]5O[C@@H]45)[C@@H]3[C@@]1(Cl)C2(Cl)Cl,13 µM (active),
CCOP(=S)(OCC)SCSC(C)(C)C,81 µM (active) and 22.9 µM (active),
C=CC(N)=O,,inactive
CO/C=C(/C(=O)OC)c1ccccc1COc1cccc(C(F)(F)F)n1,0.688 µM (active),
COc1ccc(O)c(C(C)(C)C)c1,,inactive
O=S(=O)(O)C(F)(F)C(F)(F)C(F)(F)C(F)(F)F,,inactive
ClC1=C(Cl)[C@]2(Cl)[C@@H]3[C@@H](Cl)[C@H]4O[C@H]4[C@@H]3C1(Cl)C2(Cl)Cl,8.58 µM (active),
O=S(=O)(O)C(F)(F)C(F)(F)C(F)(F)C(F)(F)C(F)(F)C(F)(F)F,,inactive

# Experiment: TAMU_PeakParms_SingleDonor1434_Chronotropy: Texas A&M University (TAMU) 1.5-hr Human Induced Pluripotent Stem Cell (iPSC)-derived Cardiomyocytes Calcium (Ca+2) Flux Assay for Cardiotoxicity: Chronotropy (changes in peak frequency) (AID 2284217)
# Conditions: actives raise or lower the signal
# How it was run: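 Beat rate, as mean Ca2+-flux peak frequency, was read from donor 1434 iPSC cardiomyocytes 90 min after exposure to 0.2–100 uM test chemical (0.5% DMSO). Wells that stopped beating were excluded; EC05 from bidirectional DMSO-referenced fitting.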
Compound,AC50,outcome
c1cc2ccc3cccc4ccc(c1)c2c34,50 µM (active),
ClC1=C(Cl)[C@]2(Cl)[C@@H]3[C@@H]4C[C@@H]([C@H]5O[C@@H]45)[C@@H]3[C@@]1(Cl)C2(Cl)Cl,4.73 µM (active),
C=CC(N)=O,,inactive

# Experiment: CCTE_Mundy_HCI_Cortical_Synap_Neur_Matur_SynapseCount: CCTE's Synaptogenesis and Neurite Maturation Assay in rat cortical cells for Synapse Count, Mundy Lab (AID 2284218)
# Conditions: not given
# How it was run: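 Cells were plated, allowed 2 hr to attach, treated with AraC at DIV 5, then exposed to chemicals from DIV 7 until DIV 12. After fixation and MAP2/synaptophysin immunolabelling, synapses per neuron were quantified by automated imaging against DMSO.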
Compound,AC50,outcome
ClC1=C(Cl)[C@]2(Cl)[C@@H]3[C@@H]4C[C@@H]([C@H]5O[C@@H]45)[C@@H]3[C@@]1(Cl)C2(Cl)Cl,13.2 µM (active),
CCOP(=S)(OCC)SCSC(C)(C)C,79.7 µM (active) and 22.9 µM (active),
C=CC(N)=O,,inactive
CO/C=C(/C(=O)OC)c1ccccc1COc1cccc(C(F)(F)F)n1,0.871 µM (active),
COc1ccc(O)c(C(C)(C)C)c1,,inactive
O=S(=O)(O)C(F)(F)C(F)(F)C(F)(F)C(F)(F)F,,inactive
ClC1=C(Cl)[C@]2(Cl)[C@@H]3[C@@H](Cl)[C@H]4O[C@H]4[C@@H]3C1(Cl)C2(Cl)Cl,9.03 µM (active),
O=S(=O)(O)C(F)(F)C(F)(F)C(F)(F)C(F)(F)C(F)(F)C(F)(F)F,,inactive

# Experiment: CCTE_Mundy_HCI_hN2_NOG_NeuriteCount: CCTE's Neurite Outgrowth Assay in human hN2 cells for Neurite Count, Mundy Lab (AID 2284219; active means hit-call score of the fitted dose curve at least 0.9, where 1 is the maximum)
# Conditions: not given
# How it was run: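 In this morphology assay, hNP1-derived neurons received test chemical 2 h post-plating and were fixed two days later in warm paraformaldehyde/sucrose containing Hoechst 33342. Neurites, labelled by rabbit anti-βIII-tubulin (1:800) and Alexa Fluor-488 (1:500), were counted automatically.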
Compound,outcome,AC50
CCOP(=S)(OCC)SCSC(C)(C)C,inactive,
C=CC(N)=O,inactive,
ClC1=C(Cl)[C@]2(Cl)[C@@H]3[C@@H](Cl)[C@H]4O[C@H]4[C@@H]3C1(Cl)C2(Cl)Cl,,13.2 µM (active)

# Experiment: CCTE_Mundy_HCI_hN2_NOG_NeuriteLength: CCTE's Neurite Outgrowth Assay in human hN2 cells for Neurite Length, Mundy Lab (AID 2284220; active means hit-call score of the fitted dose curve at least 0.9, where 1 is the maximum)
# Conditions: not given
# How it was run: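 Using βIII-tubulin immunofluorescence and Hoechst nuclear counterstain, this component quantifies neurite length in hNP1-derived neurons.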
Compound,outcome,AC50
ClC1=C(Cl)[C@]2(Cl)[C@@H]3[C@@H]4C[C@@H]([C@H]5O[C@@H]45)[C@@H]3[C@@]1(Cl)C2(Cl)Cl,inactive,
CCOP(=S)(OCC)SCSC(C)(C)C,inactive,
C=CC(N)=O,inactive,
ClC1=C(Cl)[C@]2(Cl)[C@@H]3[C@@H](Cl)[C@H]4O[C@H]4[C@@H]3C1(Cl)C2(Cl)Cl,,13.1 µM (active)

# Experiment: CCTE_Mundy_HCI_hN2_NOG_NeuronCount: CCTE's Neurite Outgrowth Assay in human hN2 cells for Neuron Count, Mundy Lab (AID 2284221; active means hit-call score of the fitted dose curve at least 0.9, where 1 is the maximum)
# Conditions: not given
# How it was run: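 Read-out is the number of betaIII-tubulin-positive neurons imaged by automated high-content analysis, with DMSO as negative control.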
Compound,AC50,outcome
ClC1=C(Cl)[C@]2(Cl)[C@@H]3[C@@H]4C[C@@H]([C@H]5O[C@@H]45)[C@@H]3[C@@]1(Cl)C2(Cl)Cl,50 µM (active),
CCOP(=S)(OCC)SCSC(C)(C)C,,inactive
C=CC(N)=O,,inactive
ClC1=C(Cl)[C@]2(Cl)[C@@H]3[C@@H](Cl)[C@H]4O[C@H]4[C@@H]3C1(Cl)C2(Cl)Cl,5.59 µM (active),

# Experiment: CCTE_Mundy_HCI_Cortical_Synap_Neur_Matur_NeuriteCount: CCTE's Synaptogenesis and Neurite Maturation Assay in rat cortical cells for Neurite Count, Mundy Lab (AID 2284222);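 on outcome: exposure from day 7 to day 12 in vitro with readout at day 12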
# Conditions: not given
# How it was run: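 Rat cortical neurons, 96-well; AraC DIV 5; chemical + media change DIV 7; end DIV 12. Fix PFA/Hoechst, anti-MAP2 + anti-synaptophysin IF. HCI neurite count vs DMSO baseline.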
Compound,AC50,outcome
CCOP(=S)(OCC)SCSC(C)(C)C,22.5 µM (active),inactive
C=CC(N)=O,,inactive
CO/C=C(/C(=O)OC)c1ccccc1COc1cccc(C(F)(F)F)n1,1.46 µM (active),
COc1ccc(O)c(C(C)(C)C)c1,,inactive
O=S(=O)(O)C(F)(F)C(F)(F)C(F)(F)C(F)(F)F,,inactive
ClC1=C(Cl)[C@]2(Cl)[C@@H]3[C@@H](Cl)[C@H]4O[C@H]4[C@@H]3C1(Cl)C2(Cl)Cl,,inactive
O=S(=O)(O)C(F)(F)C(F)(F)C(F)(F)C(F)(F)C(F)(F)C(F)(F)F,,inactive

# Experiment: CCTE_Mundy_HCI_Cortical_Synap_Neur_Matur_CellBodySpotCount: CCTE's Synaptogenesis and Neurite Maturation Assay in rat cortical cells for Cell Body Spot Count, Mundy Lab (AID 2284223)
# Conditions: not given
# How it was run: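 Rat primary cortical cultures received AraC at DIV 5 to arrest glia, were dosed with chemical at DIV 7 with media change, and were fixed at DIV 12 (288.33 h). Synaptophysin puncta on MAP2-positive cell bodies per neuron were counted by high-content imaging versus DMSO.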
Compound,AC50,outcome
ClC1=C(Cl)[C@]2(Cl)[C@@H]3[C@@H]4C[C@@H]([C@H]5O[C@@H]45)[C@@H]3[C@@]1(Cl)C2(Cl)Cl,24 µM (active),
CCOP(=S)(OCC)SCSC(C)(C)C,22.9 µM (active),inactive
C=CC(N)=O,,inactive
CO/C=C(/C(=O)OC)c1ccccc1COc1cccc(C(F)(F)F)n1,1.16 µM (active),
COc1ccc(O)c(C(C)(C)C)c1,,inactive
O=S(=O)(O)C(F)(F)C(F)(F)C(F)(F)C(F)(F)F,,inactive
ClC1=C(Cl)[C@]2(Cl)[C@@H]3[C@@H](Cl)[C@H]4O[C@H]4[C@@H]3C1(Cl)C2(Cl)Cl,9.92 µM (active),
O=S(=O)(O)C(F)(F)C(F)(F)C(F)(F)C(F)(F)C(F)(F)C(F)(F)F,,inactive
